An excerpt weighted towards active compounds, which were near 7.5% of everything screened.
NPC1 promoter act: activators of NPC1 promoter; Huh7 NPC1 promoter luciferase reporter, 24 h; Potency, µM (highest dose often 9.22 µM), for the others: top-dose activation, actives largely listed as activators; 320,000 tested, 2.4% active; AID 485313; further: % of control where 0% means no effect; nearly all actives have a fitted effect of over 60% in size
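NPC1 promoter–luciferase Huh7 cells; 24 h compound; luminescence.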
ELG1 genotox: inducers of genotoxicity in HEK293T ELG1-luciferase cells; HEK293T ELG1-luciferase reporter, luminescence, 16 h; Potency, µM (highest dose often 46 µM), for inactives: top-dose activity change, positive = activation, usual class: activators; 330,000 tested, 1.3% active; AID 504466; further: % of control where 0% means no effect; nearly all actives have a fitted effect of over 60% in size
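After overnight (16 hr) compound treatment at 37 °C, ELG1-luciferase HEK293T cells were lysed with ONE-Glo; luminescence quantified 30 min later at room temperature.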
Rab9 promoter act: Rab9 promoter activation | Potency, µM (series often up to 9.22 µM), for the others: at the highest dose activation, negative = inhibition, most hits filed as activators | 320,000 tested, 2.8% active | AID 485297 | Huh7 Rab9 promoter-luciferase reporter, luminescence, 24 h; further: % of control where 0% means no effect; nearly all actives have a fitted effect of over 60% in size
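Luciferase signal after 10 min detection reagent at ambient indicates Rab9 promoter upregulation; stably transfected Huh7 cells were treated 24 h with compound in DMSO at 37 °C, 5% CO2.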
SMN2 splice up: increases expression of the SMN2 splice variant; HEK293 SMN2-luciferase splicing reporter, luminescence, 30-36 h; 210,000 tested, 2.8% active; AID 1458; Potency, µM (doses to about 46.1 µM), without a hit: top-dose activity change, positive = activation, hits mostly activators; further: % of control where 0% means no effect; nearly all actives have a fitted effect of over 55% in size
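qHTS luciferase splicing reporter: luminescence rises when SMN2 exon 7 is included in transfected HEK293 cells. Compound exposure lasted 30-36 h at 37C, with 4.5 mM final sodium butyrate as control, followed by a ONE-Glo read.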
FLuc counter: firefly luciferase modulation, counter-screen for miR-21 project | P08659 | purified FLuc, Km substrates, luminescence inhibition | Potency, µM (doses to about 57.5 µM), without a hit: at the highest dose activity change, negative = inhibition, usual class: inhibitors | 360,000 tested, 6.9% active;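 further: plate controls were vehicle for no effect and reference inhibitor for full effect; nearly all actives have a fitted effect of over 55% in size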
Target sequence (P08659 whole entry, looked up): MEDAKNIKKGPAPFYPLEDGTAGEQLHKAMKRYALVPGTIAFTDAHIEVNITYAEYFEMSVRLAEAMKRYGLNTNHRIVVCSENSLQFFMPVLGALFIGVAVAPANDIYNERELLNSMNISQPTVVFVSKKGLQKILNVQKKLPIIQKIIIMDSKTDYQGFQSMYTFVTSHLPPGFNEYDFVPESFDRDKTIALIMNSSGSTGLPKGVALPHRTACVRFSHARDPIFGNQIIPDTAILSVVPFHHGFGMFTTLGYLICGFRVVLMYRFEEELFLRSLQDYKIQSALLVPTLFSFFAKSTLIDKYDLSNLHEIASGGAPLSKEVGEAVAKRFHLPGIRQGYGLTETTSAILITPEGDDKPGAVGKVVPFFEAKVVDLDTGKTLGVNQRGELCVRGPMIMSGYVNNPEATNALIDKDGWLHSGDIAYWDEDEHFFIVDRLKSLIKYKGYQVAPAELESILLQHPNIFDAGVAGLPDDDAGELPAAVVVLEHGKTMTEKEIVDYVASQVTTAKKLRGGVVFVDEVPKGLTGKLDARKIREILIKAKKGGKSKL
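Biochemical qHTS of compounds, final roughly 60 µM downward over six points, against 10 nM purified firefly luciferase using Km concentrations of substrates (10 uM D-luciferin, 10 uM ATP) in Tris acetate pH 7.5 buffer; luminescence output.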
Luc counter: counter-screen: inhibitors of Kinase-Glo firefly luciferase. Potency, µM (doses to about 38.3 µM), for inactives: at the highest dose activity change, negative = inhibition, hits mostly inhibitors. Q27757. Kinase-Glo luciferase, ATP luminescence, 8 min. 200,000 tested, 0.28% active; further: on the % scale 0 is the no-effect control and ±100 the full control effect; nearly all actives have a fitted effect of over 60% in size
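Luminescence was the read-out, taken after 8-minute incubation at ambient temperature. Luciferase turned over luciferin with 10 uM ATP in imidazole pH 7.2 buffer containing KCl, MgCl2, Tween 20 and BSA.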
* marks the source's active call; other numbers are inactive results; ? = inconclusive; nt = not tested or not shown; [ ] = another dose, or the depositor's remark. The call rests on the fitted dose curve; in most records, active means well fitted curve in the direction sought with a large enough effect; inconclusive means small, poorly fitted or top-dose-only effect, or another doubt; inactive means no such curve, though single readings can be large; an effect the other way counts as inactive or inconclusive. Potency means the concentration at half of the fitted maximal effect.

SMILES | NPC1 promoter act | ELG1 genotox | Rab9 promoter act | SMN2 splice up | FLuc counter | Luc counter
CCOCC(=O)Nc1cccc(Br)c1 | 0% | 3% | 1% | 6% | -39% | 2%
CCOc1ccc(C(=O)NC2CC(=O)N(c3ccc4c(c3)OCCO4)C2)cc1 (stereo unspecified) | -2% | 8% | -4% | nt | 1% | nt
Clc1cccc(Cl)c1-c1noc(CN2CCOCC2)n1 | 7% | 1% | 9% | nt | 2% | nt
CCN1CCN(c2ccc(N=Cc3ccc(O)cc3O)cc2)CC1 | 1% | 0% | -5% | -9% | 17µM* | -1%
N#Cc1ccc(OCC(=O)N2CCCC2=O)cc1 | -3% | 0% | -4% | nt | 8% | nt
COc1ccc(C#Cc2ccc3c(c2)c(=O)c2ccccc2n3C)cc1 | 16% | -3% | 15% | nt | 12µM* | nt
CC1CCc2c(sc3nc(C(C)(C)C)nc(N4CCN(C(=O)CCl)CC4)c23)C1 (stereo unspecified) | -44% | -9% | -31% | nt | 4% | nt
COCCN1Cc2cccc(C(=O)Nc3ccc(C)c(C)c3)c2C1=O | -1% | 10% | 16% | -1% | 7.6µM* | -9%
CCc1nc2sc3c(c2c(=O)n1N)CCC3 | 0% | -2% | -5% | -18% | 3% | -8%
CCc1ccc2[nH]c(=O)c(-c3ccccc3)c(O)c2c1 | -3% | 3% | 6% | nt | 21µM* | nt
C/C(=N/NC(=O)c1cccs1)c1c(C)[nH]n(-c2nc3ccccc3s2)c1=O | 2µM* | ? | 2µM* | 11µM* | 0.6µM* | 10µM*
Nc1nc(Nc2ccc(Cl)cc2)nc2ccccc12 | 0.63µM* | ? | 0.5µM* | nt | 0.43µM* | 14µM*
CCc1ccc(NC(=O)CSc2nc(CSc3ccc(C)cc3)cc(=O)[nH]2)cc1 | -6% | 6% | -3% | nt | 19µM* | nt
CCOC(=O)c1noc2ncnc(NCc3ccccc3OC)c12 | nt | nt | nt | nt | 0% | nt
Cc1ccc(CSC2=Nc3ccccc3C3=NC(CC(=O)NCc4ccco4)C(=O)N23)cc1 (stereo unspecified) | 9% | 6% | -4% | 11µM* | ? | 3%
Nc1nc(Nc2ccccc2)nc2ccccc12 | 0.56µM* | ? | 0.63µM* | 14µM* | 1.3µM* | 11µM*
Cc1cc(OCC(=O)Nc2ccc(CN3CCOCC3)cc2)c2c(C)c(C)c(=O)oc2c1 | 15% | ? | -2% | nt | 0% | nt
Cc1ccc(C)c(OCCC(=O)OCc2csc(CC(=O)Nc3ccccc3C)n2)c1 | -5% | 1% | -2% | nt | 3% | nt
COc1ccc(C2Nc3ccccc3C(=O)N2c2ccccc2)cc1CN1CCOCC1 (stereo unspecified) | 12% | 6% | 23% | 25% | 3% | -2%
CCCCOC(=O)Nc1nnc(CC)s1 | 16% | 15µM* | ? | 14% | ? | -3%
Cc1nc2ccccn2c1C(=O)Nc1ccc(Cl)cc1 | ? | ? | ? | 88% | 24µM* | 1%
COC(=O)c1ccc(C(=O)Nc2nc3cc(N)c(C)cc3s2)cc1 | 2% | 2% | -4% | nt | -11% | nt
O=C(c1ccccc1Cc1ccccc1)N1CCN(S(=O)(=O)c2ccccc2Br)CC1 | 2% | -12% | -6% | nt | 2% | nt
CS(=O)(=O)c1ccc2sc(NC(=O)c3cc4ccccc4o3)nc2c1 | ? | 2% | ? | nt | 2.7µM* | nt
CC1CCc2nc(/C(C#N)=C/c3cccnc3)sc2C1 (stereo unspecified) | ? | 2.3µM* | 1.3µM* | 2µM* | 2.1µM* | -3%
SMILES | NPC1 promoter act | ELG1 genotox | Rab9 promoter act | SMN2 splice up | FLuc counter | Luc counter
CCc1ccc(OCC(=O)Nc2ccc(S(=O)(=O)Nc3onc(C)c3C)cc2)cc1 | nt | nt | nt | -3% | 12µM* | nt
Cc1ccc(NC(=O)c2sc3nc(-c4cccs4)ccc3c2N)cc1F | nt | nt | nt | 22% | -15% | nt
CN=C1S/C(=C/c2cn(CC(=O)OC)c3ccccc23)C(=O)N1C | 25% | 0% | -9% | nt | 19µM* | nt
CCOc1ccc(S(=O)(=O)N(C)CC(=O)NC2CC2)cc1 | 1% | 6% | 5% | nt | 5% | nt
CCC(=O)c1ccc(/C=C/c2nc3ccccc3n2C)o1 | 0.5µM* | -3% | 0.32µM* | 3.2µM* | 3.4µM* | -25%
c1ccc(NC2=NCCN2CC2CCCCCC2)cc1 | 0% | 1% | -2% | nt | -3% | nt
COc1ccc(/C=C2\SC(=S)N(CC(=O)N3CCN(C)CC3)C2=O)cc1 | -3% | 0% | -6% | nt | 11µM* | nt
COc1cc(Cl)c(C)cc1Nc1ncnc2c1nc1n2CCCC1 | nt | nt | nt | nt | 2% | nt
CCn1cnc2cc(NC(=O)c3ccco3)ccc21 | 2.8µM* | 18µM* | 1.6µM* | 5µM* | 11µM* | -16%
Cc1ccc(/C(N)=N/OC(=O)c2ccc(C)cc2Cl)cc1 | 1.1µM* | ? | 0.71µM* | ? | 0.85µM* | -4%
CCOc1ccccc1N1CCN(C(=O)c2cc(S(=O)(=O)N(C)C)ccc2N2CCCC2)CC1 | 1% | -3% | 2% | nt | 4% | nt
Cc1csc(N2CCCC2=O)n1 | -3% | 1% | 13% | 8% | 1% | -2%
Cc1c(C)n(C(=O)CSc2nc3ccccc3[nH]2)c2ccccc12 | 0% | 2% | 1% | -1% | 3% | -3%
Cc1ccc(C(=O)c2ccccc2C(=O)OCC(=O)N2C(C)CCCC2C)cc1 (stereo unspecified) | -1% | -4% | -4% | nt | nt | nt
CC1=C(C(=O)Nc2ccccc2)C(c2ccncc2)n2nc(SCc3ccccc3)nc2N1 (stereo unspecified) | nt | nt | nt | 7% | 0% | nt
O=C(CSc1ccccn1)N1CCc2ccccc21 | 2.5µM* | ? | 1.1µM* | 11µM* | 11µM* | -29%
COc1cccc(/C=C/C(=O)OCC(=O)NC2CC2)c1OC | nt | 2% | nt | nt | nt | nt
CC(C)c1ccc(C(=O)CSc2n[nH]c(-c3ccncc3)n2)cc1 | 3% | -1% | 3% | 33% | 15µM* | 11%
Cc1ccc(C(=O)c2c(N)c(C(=O)Nc3ccccc3Cl)c3ccccn23)cc1 | nt | nt | nt | 15% | 1% | nt
CCOc1c(C)cc(S(=O)(=O)NCc2ccccn2)c(C)c1C | -5% | -9% | -3% | nt | 0% | nt
O=C(NCc1ccc(F)cc1)c1cnn2ccccc12 | 3.2µM* | ? | 2µM* | 13µM* | 12µM* | -4%
O=C1N=C(N2CCCCC2)S/C1=C\c1ccc(Cl)cc1 | 11% | 15% | 7% | nt | -20% | nt
